From PubChem BioAssay (NCATS) come the findings set out here.

SMILES strings stand for the structures. Results filed as inconclusive are left out. Unmarked numbers belong to inactive results. Activity calls are given as the source filed them. Calls come from the whole dose curve; as a rule, active = well fitted cell-killing curve with a large enough effect; inconclusive = small, poorly fitted or top-dose-only effect, or effect the other way; inactive = no such curve, though single readings can be large or run the other way.
Potency is the fitted concentration of half-maximal effect.

A short description of the assay: Quantitative High-Throughput drug screen in 47 multiple myeloma cell lines against the NCATS MIPE library collection: INA6_PLB cell viability assay (AID 1918965; note: nearly all actives have a fitted effect of over 55% in size). To be noted: INA6 myeloma viability, CellTiter-Glo ATP luminescence, 48 h; series mostly up to 45.8 µM; viability (% of control): at the top concentration. The source says: PI: Beverly A. Mock Ph.D.
Laboratory of Cancer Biology and Genetics,
Center for Cancer Research, National Cancer Institute,
National Institute of Health, Bethesda, Maryland
Drug resistance and disease progression are common in multiple myeloma (MM) patients, underscoring the need for new therapeutic combinations. […] We hypothesized that effective combinations would reduce MYC expression and enhance p16 activity. […] These preclinical data identify potentially useful drug combinations for evaluation in drug-resistant MM and reveal potential mechanisms of combined drug sensitivity.
Described herein is the primary MIPE qHTS used to cherrypick compounds. Validated compounds were then further tested for potential synergistic activiy.
[1] Peat TJ, Gaikwad SM, Dubois W, Gyabaah-Kessie N, Zhang S, Gorjifard S, Phyo Z, Andres M, Hughitt VK, Simpson RM, Miller MA, Girvin AT, Taylor A, Williams D, D'Antonio N, Zhang Y, Rajagopalan A, Flietner E, Wilson K, Zhang X, Shinn P, Klumpp-Thomas C, McKnight C, Itkin Z, Chen L, Kazandijian D, Zhang J, Michalowski AM, Simmons JK, Keats J, Thomas CJ, Mock BA. Drug combinations identified by high-throughput screening promote cell cycle transition and upregulate Smad pathways in myeloma. Cancer Lett. 2023 Aug 1;568:216284. doi: 10.1016/j.canlet.2023.216284. Epub 2023 Jun 24. PMID: 37356470; PMCID: PMC10408729.
SEQUENCE No. (e.g., 1, 2, 3, etc.); […] (e.g., Cells, Incubation, Reagent, etc.); VALUE and DESCRIPTION.
1; Cells; 5 uL; white, solid bottom 1536-well Greiner assay plate.
2; Compounds; 23 nL; Kalypsis pin tool (Wako USA) equipped with a 1536-well pin head to transfer to the assay plates.
3; Incubation; 48 hours; 37C incubation.
4; Reagent;5uL; CellTiter Glo (Promega).
5; Detector; 425V; Luminescence; Viewlux PerkinElmer.
NOTES (numbers refer to Sequence numbers above)
1. The cell-based screening methods employed in this study were like those previously published. Briefly, the corresponding myeloma cell lines were screened in 1,536-well plates with 500 cells, 5-uL per well for inhibition of cell viability (assessed by measuring ATP levels with CellTiterGlo).
2. NCATS MIPE 4.0 library of approved and investigational drugs were added using the Kalypsis pin tool. Wells treated with DMSO only for 100% viability and media only wells for 0% viability were used as controls.
3. The assay plates were covered and incubated for 48 hours in a 37C, 5% CO2 incubator with controlled humidity.
4. After 48 hours, CellTilter-GloTM luminescent substrate mix (Promega) reagent was added to the assay plate and plates we incubated for 5 min at room temperature.
5. Signal was measured as median relative luminescence units on a ViewLux (PerkinElmer) multiplate reader.
[1] Heske CM, Davis MI, Baumgart JT, Wilson K, Gormally MV, Chen L, Zhang X, Ceribelli M, Duveau DY, Guha R, Ferrer M, Arnaldez FI, Ji J, Tran HL, Zhang Y, Mendoza A, Helman LJ, Thomas CJ. Matrix Screen Identifies Synergistic Combination of PARP Inhibitors and Nicotinamide Phosphoribosyltransferase (NAMPT) Inhibitors in Ewing Sarcoma. Clin Cancer Res. 2017 Dec 1;23(23):7301-7311. doi: 10.1158/1078-0432.CCR-17-1121. Epub 2017 Sep 12. PMID: 28899971; PMCID: PMC6636827.
Regarding `CCc1c2c(nc3ccc(OC(=O)N4CCC(N5CCCCC5)CC4)cc13)-c1cc3c(c(=O)n1C2)COC(=O)[C@]3(O)CC`, the Potency was 0.469 µM (active). Same read-out and setting: in the case of `CO[C@@]12[C@H](COC(N)=O)C3=C(C(=O)C(C)=C(N)C3=O)N1C[C@@H]1N[C@@H]12` it was 20.9 µM (active); in that of `O[C@@H](CNC[C@H](O)[C@H]1CCc2cc(F)ccc2O1)[C@@H]1CCc2cc(F)ccc2O1`, 20.9 µM (active).

Turning to `CC(C)(C#N)c1cc(Cn2cncn2)cc(C(C)(C)C#N)c1`, the “viability (% of control)” value is 108%. Regarding `Cc1nnc(NS(=O)(=O)c2ccc(N)cc2)s1`, the Potency is 9.35 µM (active). For the compound `NC(N)=NC(N)=NCCc1ccccc1`, the Potency is 20.9 µM (active). For the compound `COc1ccc2c(c1)c(CC(=O)OCC(=O)O)c(C)n2C(=O)c1ccc(Cl)cc1`, the “viability (% of control)” value was 157%. Regarding `COc1ccccc1OCC(O)COC(N)=O` (stereo not given), the “viability (% of control)” value was 119%. Still for that read-out and setting: in the case of `CCN[C@H]1C[C@H](C)S(=O)(=O)c2sc(S(N)(=O)=O)cc21` it was 135%. For `COC(=O)Nc1nc2ccc(C(=O)c3ccccc3)cc2[nH]1`, the Potency was 1.18 µM (active). For the compound `CCCN[C@H]1CCc2nc(N)sc2C1`, the “viability (% of control)” value was 136%. In the case of `COc1ncnc(NS(=O)(=O)c2ccc(N)cc2)c1OC`, the “viability (% of control)” value was 135%. On to `Cc1noc(NS(=O)(=O)c2ccc(N)cc2)c1C`, for which the “viability (% of control)” value is 146%. `CC(C)(C)NC(=O)[C@H]1CC[C@H]2[C@@H]3CC[C@H]4NC(=O)C=C[C@]4(C)[C@H]3CC[C@]12C`: the Potency is 0.833 µM (active). Still for that read-out and setting: the value for `CC(C)(Sc1cc(C(C)(C)C)c(O)c(C(C)(C)C)c1)Sc1cc(C(C)(C)C)c(O)c(C(C)(C)C)c1` was 4.69 µM (active); that for `CC(C)C[C@H](NC(=O)[C@H](CCc1ccccc1)NC(=O)CN1CCOCC1)C(=O)N[C@@H](Cc1ccccc1)C(=O)N[C@@H](CC(C)C)C(=O)[C@@]1(C)CO1` was 0.001 µM (active). For `CCN(C)C(=O)Oc1cccc([C@H](C)N(C)C)c1`, the “viability (% of control)” value was 182%. Consider `CC1=CC(=O)c2ccccc2C1=O`, for which the Potency is 8.33 µM (active). Take `CCCc1nc(C)c2c(=O)[nH]c(-c3cc(S(=O)(=O)N4CCN(CC)CC4)ccc3OCC)nn12`: the Potency was 4.18 µM (active). As to `CCOC(=O)c1ccc(OC(=O)CCCCCN=C(N)N)cc1`, the “viability (% of control)” value was 127%.

With `O=S(=O)(O)CCS`, the “viability (% of control)” value was 164%. As to `C[C@@H]1C[C@H]2[C@@H]3CCC4=CC(=O)C=C[C@]4(C)[C@@]3(Cl)[C@@H](O)C[C@]2(C)[C@@]1(OC(=O)c1ccco1)C(=O)CCl`, the Potency was 2.96 µM (active).

For the compound `NC(=O)c1ccc2[nH]ccc2c1`, the “viability (% of control)” value is 142%. As to `CCCCc1oc2ccc(NS(C)(=O)=O)cc2c1C(=O)c1ccc(OCCCN(CCCC)CCCC)cc1`, the Potency was 9.35 µM (active). For the compound `COc1cc(NS(=O)(=O)c2ccc(N)cc2)nc(OC)n1`, the “viability (% of control)” value is 139%. Regarding `CC(=O)CC(c1ccccc1)c1c(O)c2ccccc2oc1=O` (stereo not given), the “viability (% of control)” value is 155%. `CCOC(=O)c1ccc(C#Cc2ccc3c(c2)C(C)(C)CCS3)nc1`: the “viability (% of control)” value is 121%. Consider `CC(N)C12CC3CC(CC(C3)C1)C2` (stereo not given), for which the “viability (% of control)” value is 128%. Take `CC[C@H](C)C(=O)O[C@H]1C[C@@H](C)C=C2C=C[C@H](C)[C@H](CC[C@@H]3C[C@@H](O)CC(=O)O3)[C@H]21`: the Potency is 18.7 µM (active). Turning to `CN(C)CCc1c[nH]c2ccc(CS(=O)(=O)N3CCCC3)cc12`, the Potency is 0.0074 µM (active). `O=C(O)c1cccnc1`: the “viability (% of control)” value is 140%. Regarding `Nc1nc(=S)c2[nH]cnc2[nH]1`, the Potency was 0.469 µM (active). Regarding `COc1ccc(-c2ccc3cc(C(=O)O)ccc3c2)cc1C12CC3CC(CC(C3)C1)C2`, the “viability (% of control)” value was 189%. The same measure, in the same setting: in the case of `COc1cc([C@@H]2c3cc4c(cc3[C@H](O)[C@H]3COC(=O)[C@H]23)OCO4)cc(OC)c1OC` it was 6.94%. Take `C[C@@H]1CN(c2c(F)c(N)c3c(=O)c(C(=O)O)cn(C4CC4)c3c2F)C[C@H](C)N1`: the “viability (% of control)” value was 200% [at 23.2 µM]. As to `CN(C)c1ccc(C(=C2C=CC(=[N+](C)C)C=C2)c2ccc(N(C)C)cc2)cc1`, the Potency was 0.0093 µM (active). Take `NC(=O)c1cccc(N)c1`: the “viability (% of control)” value was 155%. For `CCCCCCNC(=O)n1cc(F)c(=O)[nH]c1=O`, the Potency is 11.8 µM (active).

For the compound `CN1CCN(c2c(F)cc3c(=O)c(C(=O)O)cn4c3c2OCN4C)CC1`, the “viability (% of control)” value is 157%. Turning to `Cc1cc(NS(=O)(=O)c2ccc(N)cc2)no1`, the “viability (% of control)” value was 121%.
